# In the supplement of paper PMC13380429:
# Values without a mark were called inactive.
# Tested on: Vero E6 infected with SARS-CoV-2
# Test: inhibition of SARS-CoV-2 cytopathic effect; higher = more antiviral protection, active = above 15
# Conditions: 48 h
Structure (SMILES),inhibition of SARS-CoV-2 cytopathic effect (1 nM),inhibition of SARS-CoV-2 cytopathic effect (8.33 nM),inhibition of SARS-CoV-2 cytopathic effect (100 nM),inhibition of SARS-CoV-2 cytopathic effect (833.33 nM),inhibition of SARS-CoV-2 cytopathic effect (10000 nM)
CC1(CN)Cc2ccccc2C1,4.53%,-3.63%,-3.31%,1.99%,-3.29%
CN(C)C/C=C(/c1ccc(Br)cc1)c1cccnc1 [zimelidine],0.58%,1.8%,0.96%,-1%,-1.69%
CCOCOC[C@H](C[C@H](C)C(=O)NO)NC(=O)c1ccc(Oc2ccccc2)cc1,4.15%,13.5%,5.33%,-3.29%,-6.18%
Nc1c(CC(=O)O)cccc1C(=O)c1ccccc1 [amfenac],0.42%,0.91%,1.2%,-0.82%,-2.19%
Cc1nc2ccccc2c(-c2ccc3c4c(ccnc24)CCO3)c1[C@H](OC(C)(C)C)C(=O)O,-1.93%,-2.73%,-4.38%,-4.78%,-3.59%
CCn1c2ccccc2c2cc(CNC)ccc21,4.22%,4.54%,-0.29%,-0.75%,-3.22%
CCCCCC(=O)O[C@]1(C(C)=O)CC[C@H]2[C@@H]3CCC4=CC(=O)CC[C@]4(C)[C@H]3CC[C@@]21C [17-hydroxyprogesterone-caproate],-1.12%,1.14%,1.12%,1.58%,5.84%
O=C1C(Cl)=C(NCCN2CCOCC2)C(=O)c2ncccc21,-0.37%,1.19%,1.71%,6%,-17.2%
COc1cc2c(Oc3ccc4[nH]c(C)cc4c3F)ccnc2cc1OCC1(N)CC1 [anlotinib],1.84%,-1.41%,1.56%,1.39%,-7.82%
O=C(O)CCc1c(C(=O)O)[nH]c2cc(Cl)cc(Cl)c12,0.7%,2.79%,1.68%,-2.26%,0.81%
CN1CCN(c2ccc3nc(-c4c(N)c5c(F)cccc5[nH]c4=O)[nH]c3c2)CC1 [dovitinib],1.8%,0.97%,0.34%,-1.8%,-0.5%
CC(C)(C)C[C@@H]1N[C@@H](C(=O)N[C@H]2CC[C@H](O)CC2)[C@H](c2cccc(Cl)c2F)[C@]12C(=O)Nc1cc(Cl)ccc12,-4.12%,-2.43%,-7.89%,2.65%,2.37%
COc1ccc(Cn2ccc3ccc(C(=O)NO)cc32)cc1,0.35%,0.42%,3.29%,1.7%,-2.47%
CCOC(=O)C1=CCCC[C@H]1S(=O)(=O)Nc1ccc(F)cc1Cl [resatorvid],1.61%,1.54%,3.21%,0.29%,-0.49%
CCOC(=O)c1c(O)nc2cccc3c2c1-c1ccccc1C3=O,0.21%,0.57%,5.31%,4.72%,4.09%
CCn1c(=O)n(C2=C(CO)CN(CC3CCCCCCC3)CC2)c2ccccc21 [trap-101],-2.39%,1.16%,1.23%,1.48%,-3.08%
O=C(c1ccc(Cl)o1)N1CC2CNCC2C1 (stereo not given),-0.08%,1.51%,2.2%,1.83%,0.93%
C[C@@H]1C[C@H]2[C@@H]3CCC4=CC(=O)C=C[C@]4(C)[C@@]3(Cl)[C@@H](O)C[C@]2(C)[C@@]1(OC(=O)c1ccco1)C(=O)CCl,-0.2%,-2.64%,-2.34%,-2.86%,3.12%
O=C(c1ccc2nccnc2c1)N1CCCCC1 [ampalex],-0.24%,0.88%,0.65%,0.17%,0.77%
COC1(C[S@@+]([O-])c2ccccc2)CCN(CCc2c[nH]c3ccc(F)cc23)CC1,1.49%,4.84%,3.16%,1.05%,-2.13%

Structure (SMILES),inhibition of SARS-CoV-2 cytopathic effect (1 nM),inhibition of SARS-CoV-2 cytopathic effect (8.33 nM),inhibition of SARS-CoV-2 cytopathic effect (100 nM),inhibition of SARS-CoV-2 cytopathic effect (833.33 nM),inhibition of SARS-CoV-2 cytopathic effect (10000 nM)
O=C1NC(=S)NC(=O)C1C(=O)Nc1ccccc1 [merbarone],-0.86%,-1.86%,-0.15%,-0.03%,1.95%
COc1cccc(Nc2c(C(N)=O)cnc3c(C)cc(S(=O)(=O)c4cccc(C(=O)N(C)C)c4)cc23)c1,1.19%,3.12%,0.15%,3.01%,0.48%
CCCCCCOc1cc2c(cc1N(C)c1ncc(C(=O)O)cn1)C(C)(C)CCC2(C)C,-1.61%,3.1%,3.71%,4.08%,5.06%
NS(=O)(=O)Nc1ncnc(OCCOc2ncc(Br)cn2)c1-c1ccc(Br)cc1,-1.74%,-0.97%,-0.65%,-3.11%,-3.32%
CN1CCCN=C1COC(=O)C(O)(c1ccccc1)C1CCCCC1 (stereo not given) [oxyphencyclimine],2.48%,0.59%,0.28%,2.86%,-1.14%
CC[N+](CC)(CCNC(=O)C(=O)NCC[N+](CC)(CC)Cc1ccccc1Cl)Cc1ccccc1Cl [ambenonium],0.39%,-2.16%,-1.45%,0.75%,0.34%
COC(=O)N[C@@H](C)CNc1nccc(-c2cn(C(C)C)nc2-c2cc(Cl)cc(NS(C)(=O)=O)c2F)n1 [Encorafenib (LGX818)],0.31%,0.31%,2.88%,6.46%,-1.13%
O=c1n(CCCN2CCN(c3cccc(Cl)c3)CC2)nc2ccccn12 [trazodone],0.53%,4.07%,0.98%,-1.12%,-0.82%
CC(C)=CCC/C(C)=C/CC/C(C)=C/CSc1ccccc1C(N)=O [farnesyl-thiosalicylic-acid-amide],-1.77%,-2.42%,-3.06%,-5.68%,-2.46%
CC1(C)CC[C@]2(NC(=O)C(C)(F)F)CC[C@]3(C)[C@H](C(=O)C=C4[C@@]5(C)C=C(C#N)C(=O)C(C)(C)[C@@H]5CC[C@]43C)[C@@H]2C1 [Omaveloxolone (RTA-408)],4.28%,6.39%,3.8%,17.2% (active),-13.7%
C=CCCCCCCCCC(=O)[O][Zn][O]C(=O)CCCCCCCCC=C [zinc-undecylenate],0.73%,0.52%,-0.83%,0.72%,2.73%
CN1CCC(c2c[nH]c3ccc(O)cc23)CC1,-0.56%,2.91%,0.58%,3.92%,-0.8%
O=C(OCCOCCO)c1ccccc1Nc1cccc(C(F)(F)F)c1 [etofenamate],1.16%,-1.53%,0.55%,-0.46%,-2.39%
C=CCN1C[C@H](C)N([C@H](c2ccc(C(=O)N(CC)CC)cc2)c2cccc(OC)c2)C[C@H]1C,-0.66%,1.28%,1.71%,-0.17%,-1.85%
Nc1nc(OCc2ccccc2)c2nc[nH]c2n1 [O6-benzylguanine],2.66%,2.87%,-5.93%,-3.87%,-1.55%
CCS(=O)(=O)N1CCN(c2ccc(Nc3ncc(C(N)=O)c(NC4CC4)n3)cc2)CC1,-1.63%,-0.99%,-2.24%,2.08%,-5.53%
CC(=O)C1=C(O)[C@@H]2[C@H]3c4c[nH]c5cccc(c45)C[C@H]3C(C)(C)N2C1=O [cyclopiazonic-acid],0.48%,0.86%,2%,-0.85%,14.2%
CC(N)CCCC(C)(C)O (stereo not given) [heptaminol],0.22%,3.55%,2.95%,-3.4%,0.76%
CC[C@]12C=CCN3CC[C@@]4(c5cc([C@@]6(C(=O)OC)C[C@@H]7C[C@@H](C(C)(F)F)CN(Cc8c6[nH]c6ccccc86)C7)c(OC)cc5N(C)[C@H]4[C@@](O)(C(=O)OC)[C@@H]1OC(C)=O)[C@@H]32 [Vinflunine Ditartrate],3.38%,3.35%,2.91%,-2.99%,-3.92%
